Source: PubChem BioAssay (EPA / NIEHS)
The source made the active and inactive calls. Rule for the calls: active = hit-call score of the fitted dose curve at least 0.9, where 1 is the maximum; inactive = score below 0.9.

Key:
[1] = ATG_M_32_CIS: Attagene CIS-FACTORIAL HepG2 Assay for M32 Transcription Factor (Internal Marker) (AID 2282949); conditions: HepG2 Attagene cis-factorial M32 reporter, mRNA; actives raise or lower the signal;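 note: background control marker of the multiplexed CIS panel rather than a real target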
Method in brief: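 Using DMSO as baseline, bidirectional curve fits were applied to reporter mRNA signals. These came from transiently transfected HepG2 cells exposed for 24 h, with RNA analysed by RT-PCR, FAM primer extension, HpaI digestion and CE.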

[2] = ATG_M_06_CIS: Attagene CIS-FACTORIAL HepG2 Assay for M06 Transcription Factor (Internal Marker) (AID 2282950); conditions: HepG2 Attagene CIS-FACTORIAL M06 internal marker reporter; actives raise or lower the signal
Method in brief: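 Read-out is fluorescence of labelled reporter cDNA fragments resolved by capillary electrophoresis after RT-PCR. Cells: HepG2 carrying transfected cis-promoter reporter units, treated 24 h. Gain or loss of signal fitted relative to DMSO.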

[3] = biological target: Hypoxia-inducible factor 1-alpha (Homo sapiens) (UniProt Q16665); assay: ATG_HIF1a_CIS: Attagene CIS-FACTORIAL HepG2 Assay for human Hypoxia Inducible Factor 1 (HIF1A) (AID 2282951); conditions: HepG2 Attagene cis-factorial HIF1a reporter transcription; actives raise or lower the signal
Method in brief: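 In this multiplexed cell assay, HepG2 cells bearing transfected cis reporters are dosed for 24 h and reporter mRNA is read by RT-PCR plus capillary electrophoresis; signal increases and decreases are both scored against DMSO.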

[4] = biological target: Hepatocyte nuclear factor 6 (Homo sapiens) (UniProt Q9UBC0); assay: ATG_HNF6_CIS: Attagene CIS-FACTORIAL HepG2 Assay for human Hepatocyte Nuclear Factor 6 (HNF6) (AID 2282952); conditions: HepG2 Attagene cis-factorial HNF6 reporter transcription; actives raise or lower the signal
Method in brief: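 Endogenous transcription factor activity in human HepG2 liver cells was captured through cis-regulated reporter constructs. After 24 h treatment, reporter mRNA was measured by RT-PCR with capillary electrophoresis, and activity was fitted in both directions relative to DMSO.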

[5] = biological target: Heat shock factor protein 1 (Homo sapiens) (UniProt Q00613); assay: ATG_HSE_CIS: Attagene CIS-FACTORIAL HepG2 Assay for human Heat Shock Transcription Factor 1 (HSE) (AID 2282953); conditions: HepG2 HSE cis-reporter, Attagene RNA transcription; actives raise or lower the signal
Method in brief: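 HepG2, transient MRTU transfection, cis-promoter reporters (endogenous TF activity). 24 h compound. RNA → oligo(dT) RT → PCR → 6-FAM primer extension → HpaI cut → CE. Bidirectional fit vs DMSO.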

[6] = ATG_MRE_CIS: Attagene CIS-FACTORIAL HepG2 Assay for human Metal Responsive Element (MRE) (AID 2282954); conditions: HepG2 MRE cis-reporter transcription, Attagene multiplex; actives raise or lower the signal
Method in brief: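 Multiplexed cis-reporter assay in human HepG2 liver cells, 24 h incubation with test chemical. Reporter transcripts measured by RT-PCR and capillary electrophoresis; values from bidirectional curve fitting versus DMSO.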

[7] = ATG_PBREM_CIS: Attagene CIS-FACTORIAL HepG2 Assay for human Phenobarbital-responsive Enhancer Module (PBREM) (AID 2282955); conditions: HepG2 PBREM cis-reporter, Attagene multiplexed transcription; actives raise or lower the signal
Method in brief: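 After a 24 h incubation with test chemical, transfected HepG2 cells yield total RNA; reporter-specific RT-PCR products are fluorescently labelled, HpaI-digested and resolved by capillary electrophoresis against ROX size standards.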

[8] = biological target: Paired box protein Pax-6 (Homo sapiens) (UniProt P26367); assay: ATG_Pax6_CIS: Attagene CIS-FACTORIAL HepG2 Assay for human Paired Box 6 (PAX6) (AID 2282956); conditions: HepG2 CIS-FACTORIAL PAX6 reporter transcription, RNA readout; actives raise or lower the signal
Method in brief: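 DMSO-referenced bidirectional fits of reporter mRNA fluorescence; HepG2 with transient cis-promoter MRTUs, 24 h post-dose, RT-PCR plus capillary electrophoresis detection.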

[9] = ATG_PXRE_CIS: Attagene CIS-FACTORIAL HepG2 Assay for human Pregnane X Receptor Element (PXRE) (AID 2282957); conditions: HepG2 Attagene CIS-FACTORIAL PXRE reporter, mRNA; actives raise or lower the signal
Method in brief: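 Endogenous transcription factor activity in HepG2 was gauged through induction of reporter mRNA driven by a cis-regulating promoter element, sampled 24 h post-treatment. Activity was fitted in both directions against DMSO negative control.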

[10] = ATG_PPRE_CIS: Attagene CIS-FACTORIAL HepG2 Assay for human Peroxisome Proliferator-activated Response Element (PPRE) (AID 2282958); conditions: HepG2 PPRE cis-element reporter, Attagene transcription factor profiling; actives raise or lower the signal
Method in brief: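 Multiplexed reporter transcription units under cis-regulatory promoters were transfected into HepG2 cells to capture endogenous factor activity. A 24 h incubation preceded RNA isolation and fluorescent RT-PCR fragment analysis.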

[11] = ATG_RORE_CIS: Attagene CIS-FACTORIAL HepG2 Assay for human RAR-related Orphan Receptor Element (RORE) (AID 2282959); conditions: HepG2 Attagene cis-factorial RORE reporter, mRNA; actives raise or lower the signal
Method in brief: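 Fluorescence intensity of reporter-specific cDNA fragments, separated by capillary electrophoresis, gives the signal. Source: HepG2 liver cells transiently transfected with cis-element reporters and exposed 24 h; DMSO-normalized bidirectional fit.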

[12] = ATG_Sox_CIS: Attagene CIS-FACTORIAL HepG2 Assay for human SRY-box transcription factor (SOX) (AID 2282960); conditions: HepG2 Attagene cis-factorial SOX reporter, mRNA; actives raise or lower the signal
Method in brief: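 After 24 h of chemical treatment, transfected HepG2 reporter cells are lysed for total RNA. Transcript levels come from RT-PCR with labelled primer extension and capillary electrophoresis, analysed bidirectionally versus DMSO.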

[13] = biological target: Transcription factor Sp1 (Homo sapiens) (UniProt P08047); assay: ATG_Sp1_CIS: Attagene CIS-FACTORIAL HepG2 Assay for human Specificity Protein 1 (Sp1) (AID 2282961); conditions: HepG2 Sp1 cis-reporter transcription, actives raise or lower the signal
Method in brief: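 Sp1-driven reporter mRNA, read as capillary electrophoresis fluorescence after RT-PCR, in transiently transfected HepG2 cells dosed for 24 h; signal change in either direction relative to DMSO.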

[14] = ATG_SREBP_CIS: Attagene CIS-FACTORIAL HepG2 Assay for human Sterol Regulatory Element Binding (SREBP) (AID 2282962); conditions: HepG2 Attagene cis-factorial SREBP reporter, mRNA; actives raise or lower the signal
Method in brief: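 In this cis-format assay, HepG2 liver cells express reporters controlled by promoter elements responsive to native transcription factors. Exposure lasts 24 h; reporter mRNA fluorescence from capillary electrophoresis gives the signal, fitted bidirectionally against DMSO.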

[15] = biological target: Signal transducer and activator of transcription 3 (Homo sapiens) (UniProt P40763); assay: ATG_STAT3_CIS: Attagene CIS-FACTORIAL HepG2 Assay for human Signal Transducer and Activator of Transcription 3 (STAT3) (AID 2282963); conditions: HepG2, Attagene cis-factorial STAT3 reporter transcription; actives raise or lower the signal
Method in brief: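 Cis-factorial format: endogenous transcription factors in HepG2 drive transfected reporter units. After 24 h treatment, reporter RNA was reverse-transcribed, amplified, FAM-labelled and HpaI-digested before CE analysis; activity scored in both directions against DMSO.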

[16] = ATG_TA_CIS: Attagene CIS-FACTORIAL HepG2 Assay for human TA Basal Promoter (AID 2282964); conditions: HepG2 Attagene CIS-factorial TA basal promoter reporter; actives raise or lower the signal
Method in brief: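 Read-out: fluorescent reporter-transcript fragments resolved by capillary electrophoresis after RT-PCR and HpaI digestion. Source: HepG2 cells carrying transiently transfected multi-reporter cis constructs, treated 24 h. Endpoint fitted bidirectionally relative to DMSO.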

[17] = ATG_TCF_b_cat_CIS: Attagene CIS-FACTORIAL HepG2 Assay for human T-Cell-Factor with beta-catenin (TCF/b-cat) (AID 2282965); conditions: HepG2 TCF/beta-catenin cis-reporter transcription, actives raise or lower the signal
Method in brief: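 Measured: reporter mRNA in HepG2 transiently transfected with cis-promoter reporter units, 24 h after chemical addition. Fitting was bidirectional, DMSO as negative control.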

[18] = ATG_TAL_CIS: Attagene CIS-FACTORIAL HepG2 Assay for human TAL Basal Promoter (AID 2282966); conditions: HepG2 Attagene cis-factorial TAL promoter reporter; actives raise or lower the signal;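 note: background control endpoint measuring basal TAL promoter reporter mRNA not a specific factor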
Method in brief: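 Endogenous transcription-factor activity is sensed in HepG2 cells through transfected cis-promoter reporter constructs. After 24 h dosing, reporter transcripts are quantified by RT-PCR and capillary electrophoresis. Gain or loss of signal is fitted relative to DMSO.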

[19] = ATG_TGFb_CIS: Attagene CIS-FACTORIAL HepG2 Assay for human Transforming Growth Factor (TGF) (AID 2282967); conditions: HepG2 Attagene CIS TGFb reporter, mRNA transcription; actives raise or lower the signal
Method in brief: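 Transient MRTU transfection of HepG2 (FuGene 6). Dose 24 h. TriZol RNA, oligo(dT) RT, PCR, 6-FAM primer extension, HpaI cut, CE. Bidirectional fit, DMSO = baseline.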

[20] = ATG_VDRE_CIS: Attagene CIS-FACTORIAL HepG2 Assay for human Vitamin D Receptor Element (VDRE) (AID 2282968); conditions: HepG2 VDRE cis-reporter transcription, actives raise or lower the signal
Method in brief: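 Measures endogenous factor activity through cis-element-driven reporter transcripts in transiently transfected HepG2. Cells are treated 24 h; reporter mRNA is quantified by RT-PCR and capillary electrophoresis; fitting is bidirectional.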

Measured: AC50

Paired box protein Pax-6 (Homo sapiens), sequence (P26367 whole entry, looked up): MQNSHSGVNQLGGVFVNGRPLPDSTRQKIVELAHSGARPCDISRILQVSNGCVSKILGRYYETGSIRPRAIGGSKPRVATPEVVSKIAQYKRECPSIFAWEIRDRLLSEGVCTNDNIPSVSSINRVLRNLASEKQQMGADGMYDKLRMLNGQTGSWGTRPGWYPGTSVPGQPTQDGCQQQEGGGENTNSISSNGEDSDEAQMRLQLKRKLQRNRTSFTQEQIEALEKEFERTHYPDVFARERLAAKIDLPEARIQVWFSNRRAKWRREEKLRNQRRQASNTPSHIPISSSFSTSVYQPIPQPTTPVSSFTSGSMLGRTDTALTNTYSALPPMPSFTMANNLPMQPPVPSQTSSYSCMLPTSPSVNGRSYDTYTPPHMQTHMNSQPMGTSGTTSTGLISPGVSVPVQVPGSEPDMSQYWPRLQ
Heat shock factor protein 1 (Homo sapiens), sequence (Q00613 whole entry, looked up): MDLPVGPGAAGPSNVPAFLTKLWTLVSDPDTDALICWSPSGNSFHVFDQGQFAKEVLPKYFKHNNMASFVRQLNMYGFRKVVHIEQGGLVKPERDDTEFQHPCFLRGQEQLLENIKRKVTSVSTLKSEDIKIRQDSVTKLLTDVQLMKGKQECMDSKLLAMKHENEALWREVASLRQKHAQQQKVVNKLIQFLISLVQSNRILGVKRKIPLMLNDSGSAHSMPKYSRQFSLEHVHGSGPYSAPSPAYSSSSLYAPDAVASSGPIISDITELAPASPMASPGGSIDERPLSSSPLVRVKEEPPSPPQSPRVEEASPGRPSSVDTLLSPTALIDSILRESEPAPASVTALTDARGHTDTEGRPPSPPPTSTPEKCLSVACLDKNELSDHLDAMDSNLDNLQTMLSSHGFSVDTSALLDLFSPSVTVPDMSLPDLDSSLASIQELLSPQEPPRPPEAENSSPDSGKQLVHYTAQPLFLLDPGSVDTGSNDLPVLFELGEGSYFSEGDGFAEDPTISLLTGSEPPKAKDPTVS
Transcription factor Sp1 (Homo sapiens), sequence (P08047 whole entry, looked up): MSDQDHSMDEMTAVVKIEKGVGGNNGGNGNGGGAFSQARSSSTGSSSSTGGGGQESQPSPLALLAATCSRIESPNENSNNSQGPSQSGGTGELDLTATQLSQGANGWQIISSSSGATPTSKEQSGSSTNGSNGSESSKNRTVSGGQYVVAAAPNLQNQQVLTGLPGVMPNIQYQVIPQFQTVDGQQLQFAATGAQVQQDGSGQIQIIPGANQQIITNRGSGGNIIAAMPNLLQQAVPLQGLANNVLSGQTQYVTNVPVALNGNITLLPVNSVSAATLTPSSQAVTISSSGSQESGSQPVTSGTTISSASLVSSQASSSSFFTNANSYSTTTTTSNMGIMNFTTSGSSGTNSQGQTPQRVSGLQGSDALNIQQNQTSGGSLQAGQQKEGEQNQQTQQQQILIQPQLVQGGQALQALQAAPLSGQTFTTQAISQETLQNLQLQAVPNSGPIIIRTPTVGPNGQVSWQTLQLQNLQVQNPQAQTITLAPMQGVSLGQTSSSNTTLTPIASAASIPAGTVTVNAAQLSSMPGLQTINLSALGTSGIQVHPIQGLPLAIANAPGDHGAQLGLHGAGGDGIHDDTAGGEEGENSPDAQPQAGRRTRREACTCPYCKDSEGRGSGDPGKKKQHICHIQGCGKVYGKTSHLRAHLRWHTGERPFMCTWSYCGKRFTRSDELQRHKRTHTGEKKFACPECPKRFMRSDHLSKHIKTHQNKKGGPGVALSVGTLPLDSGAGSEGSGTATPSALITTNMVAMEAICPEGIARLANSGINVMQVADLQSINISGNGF
Hepatocyte nuclear factor 6 (Homo sapiens), sequence (Q9UBC0 whole entry, looked up): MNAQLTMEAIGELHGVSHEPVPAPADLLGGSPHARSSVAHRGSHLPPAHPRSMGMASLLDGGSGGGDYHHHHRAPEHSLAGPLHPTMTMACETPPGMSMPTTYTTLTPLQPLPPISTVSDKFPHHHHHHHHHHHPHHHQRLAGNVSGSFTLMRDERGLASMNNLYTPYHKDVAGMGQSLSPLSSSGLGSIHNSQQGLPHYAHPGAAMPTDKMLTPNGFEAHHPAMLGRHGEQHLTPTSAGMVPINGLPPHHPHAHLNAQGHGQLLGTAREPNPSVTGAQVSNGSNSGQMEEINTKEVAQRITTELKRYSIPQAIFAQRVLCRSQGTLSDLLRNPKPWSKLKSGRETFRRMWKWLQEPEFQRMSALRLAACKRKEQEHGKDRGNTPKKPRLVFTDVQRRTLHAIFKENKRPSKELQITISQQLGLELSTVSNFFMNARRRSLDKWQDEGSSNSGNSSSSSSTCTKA
Signal transducer and activator of transcription 3 (Homo sapiens), sequence (P40763 whole entry, looked up): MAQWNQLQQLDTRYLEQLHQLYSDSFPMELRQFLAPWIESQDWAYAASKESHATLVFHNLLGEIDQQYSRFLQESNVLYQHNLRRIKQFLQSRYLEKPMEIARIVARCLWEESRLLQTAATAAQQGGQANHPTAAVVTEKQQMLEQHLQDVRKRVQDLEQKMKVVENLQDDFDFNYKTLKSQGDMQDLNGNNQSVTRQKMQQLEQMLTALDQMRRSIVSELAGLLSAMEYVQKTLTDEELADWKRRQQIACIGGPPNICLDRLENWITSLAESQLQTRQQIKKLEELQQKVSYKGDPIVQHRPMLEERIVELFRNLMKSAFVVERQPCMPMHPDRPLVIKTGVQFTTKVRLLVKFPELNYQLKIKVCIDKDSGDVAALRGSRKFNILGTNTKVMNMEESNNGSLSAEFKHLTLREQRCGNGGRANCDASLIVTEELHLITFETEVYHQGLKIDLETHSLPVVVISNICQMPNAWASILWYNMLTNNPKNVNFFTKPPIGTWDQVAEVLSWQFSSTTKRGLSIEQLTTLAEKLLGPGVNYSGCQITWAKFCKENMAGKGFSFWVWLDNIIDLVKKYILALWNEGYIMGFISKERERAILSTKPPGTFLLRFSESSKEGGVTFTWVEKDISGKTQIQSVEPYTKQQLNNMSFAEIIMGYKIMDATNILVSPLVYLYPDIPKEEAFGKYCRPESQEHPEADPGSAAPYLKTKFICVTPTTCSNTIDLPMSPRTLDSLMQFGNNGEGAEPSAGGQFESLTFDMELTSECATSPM
Hypoxia-inducible factor 1-alpha (Homo sapiens), sequence (Q16665 whole entry, looked up): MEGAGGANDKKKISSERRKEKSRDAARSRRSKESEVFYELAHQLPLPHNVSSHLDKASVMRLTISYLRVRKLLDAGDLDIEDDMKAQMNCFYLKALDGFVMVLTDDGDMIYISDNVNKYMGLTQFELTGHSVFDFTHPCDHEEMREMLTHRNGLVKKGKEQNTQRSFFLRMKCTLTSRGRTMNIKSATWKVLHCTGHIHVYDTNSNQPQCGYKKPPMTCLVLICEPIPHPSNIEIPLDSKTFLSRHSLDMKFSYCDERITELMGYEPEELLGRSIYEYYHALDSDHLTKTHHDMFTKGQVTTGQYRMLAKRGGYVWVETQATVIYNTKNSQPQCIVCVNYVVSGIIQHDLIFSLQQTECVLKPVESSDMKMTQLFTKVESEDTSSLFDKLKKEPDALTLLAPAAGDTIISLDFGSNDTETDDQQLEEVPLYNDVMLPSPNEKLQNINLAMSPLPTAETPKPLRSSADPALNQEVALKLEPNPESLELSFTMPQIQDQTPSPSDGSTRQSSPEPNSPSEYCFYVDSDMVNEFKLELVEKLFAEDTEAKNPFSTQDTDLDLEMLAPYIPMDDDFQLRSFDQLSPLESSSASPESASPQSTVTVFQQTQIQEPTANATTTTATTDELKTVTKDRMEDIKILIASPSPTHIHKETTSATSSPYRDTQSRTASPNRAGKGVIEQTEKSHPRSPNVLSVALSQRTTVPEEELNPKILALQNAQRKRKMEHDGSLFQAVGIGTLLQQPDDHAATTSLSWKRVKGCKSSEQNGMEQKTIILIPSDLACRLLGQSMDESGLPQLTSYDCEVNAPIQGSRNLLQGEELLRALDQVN

O=S(=O)(F)C(F)(F)C(F)(F)C(F)(F)C(F)(F)F
inactive: all assays above

CN(N=O)c1ccc([N+](=O)[O-])cc1
active: [9] 18.6 µM
inactive: all other assays above

CCCCOC(=O)COC(=O)c1ccccc1C(=O)OCCCC
active: [9] 40.9 µM | [10] 42.6 µM | [11] 53.2 µM
not listed: [20]
inactive: all other assays above

Cc1cccc(N=Nc2ccc(N(C)C)cc2)c1
active: [9] 10.5 µM | [20] 19.8 µM
inactive: all other assays above

Cc1c([N+](=O)[O-])c(C)c([N+](=O)[O-])c(C(C)(C)C)c1[N+](=O)[O-]
active: [6] 64.1 µM | [9] 1.54 µM | [20] 1.84 µM
inactive: all other assays above

CC(=Cc1ccccc1)[N+](=O)[O-]
active: [5] 4.41 µM | [7] 13.7 µM | [8] 11.1 µM | [9] 4.02 µM
inactive: all other assays above

C=CC(=O)NC(C)(C)CC(C)=O
inactive: all assays above

CCCSP(=S)(OCC)Oc1ccc(Cl)cc1Cl (stereo not drawn)
active: [9] 2.72 µM | [19] 137 µM
inactive: all other assays above

CC(C)(C#N)N=NC(C)(C)C#N
active: [9] 79.6 µM
inactive: all other assays above

CCOP(=O)(OCC)OC(=CCl)c1ccc(Cl)cc1Cl
active: [7] 6.62 µM | [9] 0.754 µM | [20] 1.83 µM
inactive: all other assays above

OC[C@@H](O)[C@H]1O[C@@H]2O[C@H](C(Cl)(Cl)Cl)O[C@@H]2[C@H]1O
not listed: [20]
inactive: all other assays above

C=CCOC(N)=O
inactive: all assays above

FC(F)OCC(F)(F)C(F)(F)F
inactive: all assays above
